MARV entry inh – blocks Marburg virus binding to or entry into cells; 300,000 tested, 1.8% active; Potency, µM (series often up to 37.8 µM), without a hit: at the top dose activity change, negative = inhibition, actives largely listed as inhibitors; Marburg virus pseudotyped entry inhibition, cell reporter; calls by dose curve; tested in HEK293 cells; note: potency is the fitted concentration of half-maximal effect; % is set by controls: 0 for no effect and ±100 for the full control effect
Lassa entry inh – blocks Lassa virus binding to or entry into cells | Potency, µM (series often up to 37.9 µM), for inactives: top-dose activity change, negative = inhibition, actives largely listed as inhibitors | 300,000 tested, 1.2% active | Lassa virus pseudotype entry inhibition, cell reporter; calls by dose curve; tested in HEK293 cells; note: potency is the fitted concentration of half-maximal effect; % is set by controls: 0 for no effect and ±100 for the full control effect; nearly all actives have a fitted effect of over 50% in size
HCMV antiviral – inhibitors of human cytomegalovirus; activity change, negative = inhibition, % at 57.5 µM; HFF cells, HCMV-luciferase reporter, 72 h; active compounds read low; 410,000 tested, 4.5% active; AID 1259415; in the data active = activity change below about -60%; inconclusive = no clear call, values can overlap the other calls; inactive = above about -39%; note: % is set by controls: 0 for no effect and ±100 for the full control effect
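After 16 h attachment at 37C, HFF cells received test compound and HCMV-luciferase (1 PFU/cell); reporter luminescence read 72 h later, data normalized against buffer-only and known inhibitor Salinomycin.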
HCV inhibitor – inhibitors of hepatitis C virus infection; Huh7.5.1 HCVcc-Cre infection, luciferase reporter, 44 h; Potency, µM (top dose mostly 41.8 µM), without a hit: top-dose activity change, negative = inhibition, most hits filed as inhibitors; 340,000 tested, 3.4% active; AID 651820; active = well fitted inhibition curve with a large enough effect; inconclusive = small, poorly fitted or top-dose-only effect, or another doubt; inactive = no such curve, though single readings can be large or run the other way; note: potency is the fitted concentration of half-maximal effect; % is set by controls: 0 for no effect and ±100 for the full control effect
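1,000 cells/well; 4 h culture; + compound; + HCVcc-Cre (~0.5 moi); 44 h; luciferase substrate, RT 15 min; read 15 sec.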
FMDV antiviral – blocks foot and mouth disease virus. FMDV antiviral cell-based qHTS. Potency, µM (doses to about 57.9 µM), for inactives: at the highest dose activity change, negative = inhibition, usual class: inhibitors. 410,000 tested, 1.2% active. AID 1159524; calls by dose curve; tested in HEK293T cells; note: read-out not given here; potency is the fitted concentration of half-maximal effect; % is set by controls: 0 for no effect and ±100 for the full control effect; nearly all actives have a fitted effect of over 45% in size
SARS PLP yeast – inhibitors of SARS-CoV papain-like protease in yeast | S. cerevisiae expressing SARS-CoV PLpro, growth rescue | 330,000 tested, 0.19% active | Potency, µM (highest dose often 32.9 µM), without a hit: at the highest dose activity, positive = growth rescue, usual class: activators; calls by dose curve; note: potency is the fitted concentration of half-maximal effect; 0% is about no effect; nearly all actives have a fitted effect of over 55% in size
An asterisk follows results filed as active; ? = inconclusive; . = not tested or not shown; [ ] = another dose, or the depositor's remark. Compounds with a hit are over-represented: about 8% of the library has one in this group of screens.

SMILES	MARV entry inh	Lassa entry inh	HCMV antiviral	HCV inhibitor	FMDV antiviral	SARS PLP yeast
Cc1ccccc1C(=O)N1CCN(c2ccc([N+](=O)[O-])c(NCc3ccco3)c2)CC1	?	-10%	-27	13µM*	-13%	-9%
C=CCC[C@H](Cc1ccc(F)cc1)C(=O)OC[C@H](Cc1c[nH]c2ccccc12)NC(=O)[C@@H](CC=C)CC(=O)N[C@@H](CO)Cc1ccccc1	.	.	-86*	?	-20%	0%
CCC[C@H](/C=C/C(=O)OCC)NC(=O)C(F)(F)F	.	.	-8	.	.	.
Cc1cccc(C2=Nc3ccccc3N=C(c3cc(Cl)ccc3O)C2)c1	.	11%[46.1 µM]	35	.	-26%	.
CCN(CC)CCN(Cc1cc2cc3c(cc2[nH]c1=O)OCCO3)C(=S)NCC(C)C	11µM*	?	12	?	-10%	-4%
CCc1ccc(NC(=O)C(=O)NCCc2sc3nc(-c4ccc(OC)cc4)nn3c2C)cc1	.	-17%[46.1 µM]	-64*	.	-9%	.
CN(C)S(=O)(=O)c1cccc(NC(=S)N/N=C/c2cc(Br)ccc2O)c1	10µM*	?	-98*	-22%	?	20%
COc1ccc(OCC(=O)Nc2ccc(N3CCOCC3)c(Cl)c2)cc1	-2%	-9%	-18	10µM*	?	-7%
COCCn1nnnc1C(c1ccc(OC)cc1OC)N1CCN(c2ccccc2)CC1 (stereo not drawn)	?	8%	83	9%	-15%	3%
O=S(=O)(c1ccc2ccccc2c1)N1CCN=C1SCc1cccnc1	.	.	-17	19%	-6%	-6%
COc1cccc(C(=O)Nc2nc3c(s2)CCCC3)c1	-7%[46.1 µM]	15%[46.1 µM]	52	.	-30%	.
O=Cc1c(Sc2ccccn2)nc2ccccn2c1=O	1%	-18%	149	35µM*	?	-4%
CC(=O)Nc1ccc(/C=N/NC(=O)c2cc3ccccc3nc2C)cc1	7%	?	-72*	16%	-6%	17%
Cc1ccsc1C(=O)N1CCCC(N2CCN(c3cccc(Cl)c3)CC2)C1 (stereo not drawn)	.	.	-64*	?	?	5%
CCOc1ccc(/C=N/NS(=O)(=O)c2ccc(C)cc2)cc1OC	.	.	19	3%	0%	1%
Cc1cc(C(=O)Cn2nnc(-c3ccc(Cl)cc3)n2)c(C)n1CC1CCCO1 (stereo not drawn)	-19%	?	?	7.9µM*	.	9%
Cc1cccc(NC(=O)C(=O)NCC(c2cccnc2)N2CCOCC2)c1 (stereo not drawn)	.	-10%[46.1 µM]	-1	.	-8%	.
O=S(=O)(Nc1cccc(-c2ccc(N3CCCCCC3)nn2)c1)c1ccccc1Cl	.	.	-76*	11µM*	7%	0%
CCc1nnc(NC(=O)CSc2nccn2Cc2ccc(Cl)cc2)s1	.	-17%[46.1 µM]	-8	.	-26%	.
CCOc1ccc(NC(=O)CN2C(C(=O)OC)=C(c3ccccc3)c3cc(Cl)ccc3S2(=O)=O)cc1	-1%[46.1 µM]	-1%[46.1 µM]	-9	.	-14%	.
O=C(CSc1cn[nH]n1)Nc1nc2ccccc2s1	-18%[46.1 µM]	.	90	-20%	53%	-1%
COc1cccc(-c2nn(C)c3sc(C(=O)NCc4ccccn4)cc23)c1	?	-21%	106	10µM*	-10%	-7%
COc1cccc(/C=N/n2c(-c3ccco3)nc3ccccc3c2=O)c1	5%	-17%	-64*	?	?	-22%
Cc1ccc(C2CC(c3ccc(NS(C)(=O)=O)cc3)=NN2C(=O)c2ccco2)cc1 (stereo not drawn)	-20%	?	-13	-14%	-11%	10%
Cc1nnc2nc(-c3ccccc3)nc(-c3ccccc3)n12	.	.	-80*	?	9%	-2%
SMILES	MARV entry inh	Lassa entry inh	HCMV antiviral	HCV inhibitor	FMDV antiviral	SARS PLP yeast
Cc1n(C)c2cc(Cl)ccc2[n+]1Cc1ccccc1	21%[46.1 µM]	5%	-60*	3%	-21%	0%
O=C(CCCN1C(=O)S/C(=C\C=C\c2ccccc2)C1=O)Nc1ccc(O)cc1	?	?	-37	13µM*	-3%	2%
CN(C)CC(C)(C)CNC(=O)c1cnn(-c2nccc(-c3ccc4c(c3)OCO4)n2)c1-c1ccco1	.	.	.	.	-4%	.
CC(C)[C@@H](OCc1ccccc1)[C@H](C)C=NO[C@H](C)c1cn([C@@H]2COC[C@@H]2O)nn1	-6%[14.2 µM]	.	.	.	.	.
Cc1cccc(NC(=O)c2ccc(CNS(=O)(=O)c3ccc4c(c3)C(C)(C)C(=O)N4C)cc2)c1	.	?	-7	.	35µM*	.
COC(=O)[C@@H]1[C@@H](CO)[C@@H]2Cn3c(ccc(Br)c3=O)[C@H]1N2S(C)(=O)=O	.	.	16	.	.	.
CCCCNC(=O)c1nn(-c2ccc(C)cc2)c(=O)c2c1c1ccccc1n2C	-7%[46.1 µM]	19%[46.1 µM]	-1	.	-17%	.
CC1=CC2/C=C(\C)CCC(O)C(O)/C=C/C(=O)C23C(=O)NC(CC(C)C)C3C1C (stereo not drawn)	.	.	.	?	6.3µM*	0%
CC(=O)Nc1nonc1-c1nnc(SCc2ccc(F)cc2)n1C	18%[46.1 µM]	7%[46.1 µM]	29	.	-13%	.
CSc1sc(C)cc1C=O	17%[46.1 µM]	-21%	9	-12%	-8%	1%
COc1ccc(CNC(=O)Nc2nnc([C@@H]3C[C@H](O)[C@@H](CO)O3)s2)cc1	.	.	-83*	.	-5%	.
Cc1nc2nc(SCC(=O)NCCCN3CCCC(C)C3)nn2c(C)c1Cc1ccccc1Cl (stereo not drawn)	.	.	0	11µM*	-23%	-3%
O=[N+]([O-])c1ccc(NN=Cc2cc(Br)ccc2O)nc1	?	?	-100*	?	7%	.
O=S(=O)(c1ccc(NC(=S)NCCc2ccccc2)cc1)N1CCOCC1	6%	-12%	-24	3%	43%	4%
CC(C)COc1cccc(-c2cc(C(=O)N/N=C/c3ccncc3)c3ccccc3n2)c1	2.8µM*	?	?	?	12%	-1%
Cc1ccc(C)c(NC(=O)C2CCN(c3cc(C)nc4c(-c5ccc(Cl)cc5)c(C)nn34)CC2)c1	15%[46.1 µM]	?	5	.	-14%	.
COc1cccc([C@H]2/C(=C(\O)c3cnn(-c4ccccc4)c3C)C(=O)C(=O)N2CCN(C)C)c1	0%	.	.	.	.	.
CCc1cc(=O)[nH]c(-n2[nH]c(-c3ccccc3)cc2=O)n1	1%[46.1 µM]	8%	-29	-1%	9%	2%
Cc1ccc(Oc2nc3c(C)cccn3c(=O)c2/C=C(\C#N)C(N)=O)cc1	-2%	?	11	-19%	18µM*	0%

Screens (PubChem BioAssay)
